Measured values published in the supplement of paper PMC10849652.
The full data set covers some 7,900 targets. This sample favours those with a hit. About 0.6% of all pairs of compound and target were hits. A number with no mark means an inactive call.

How the values were obtained:
Assay in all cases: log2 fold change, soluble protein after heating vs DMSO (PISA); higher = thermal stabilisation; K562 cells, 10 uM, 30 min; active = over 0.2 and 3.5 SD of the protein, either way, in both replicates (recomputed)
saracatinib = compound: CN1CCN(CCOc2cc(OC3CCOCC3)c3c(Nc4c(Cl)ccc5c4OCO5)ncnc3c2)CC1 [saracatinib]
Summary of the method: (§1)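 Soluble protein was quantified by TMTpro 16plex LC-MS/MS after channel sums were equalised. It was obtained as the supernatant after 21,000xg for 90 min from pooled aliquots of K562 cells (2×10^6 cells/mL, 10 μM compound, 30 min) heated for 3 min across 48°C-58°C and extracted in PBS with 0.5% NP-40 at 4°C. Thermal stability values are relative to control samples and come from duplicates. They are given as log2 fold changes.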

sotrastaurin = compound: CN1CCN(c2nc(C3=C(c4c[nH]c5ccccc45)C(=O)NC3=O)c3ccccc3n2)CC1 [sotrastaurin]
Summary of the method: as §1

alvocidib = compound: CN1CC[C@H](c2c(O)cc(O)c3c(=O)cc(-c4ccccc4Cl)oc23)[C@H](O)C1 [alvocidib]
Summary of the method: as §1

Tubastatin A = compound: CN1CCc2c(c3ccccc3n2Cc2ccc(C(=O)NO)cc2)C1 [Tubastatin A]
Summary of the method: as §1

[1] = compound: CNC(=O)C1=CC=CC=C1NC2=NC(=NC=C2Cl)NC3=C(C=C(C=C3)N4CCOCC4)OC
Summary of the method: as §1

defactinib = compound: CNC(=O)c1ccc(Nc2ncc(C(F)(F)F)c(NCc3nccnc3N(C)S(C)(=O)=O)n2)cc1 [defactinib]
Summary of the method: as §1

rucaparib = compound: CNCc1ccc(-c2[nH]c3cc(F)cc4c3c2CCNC4=O)cc1 [rucaparib]
Summary of the method: as §1

[2] = compound: CNc1nc(-c2ccc3c(N)n[nH]c3c2)cc(N2C[C@@H](C(=O)NC3CCCCC3)CC[C@H]2C)n1
Summary of the method: as §1

encorafenib = compound: COC(=O)N[C@@H](C)CNc1nccc(-c2cn(C(C)C)nc2-c2cc(Cl)cc(NS(C)(=O)=O)c2F)n1 [encorafenib]
Summary of the method: as §1

[3] = compound: COC(=O)[C@H](CCSC)NC(=O)C1=C(C=C(C=C1)NC[C@H](CS)N)C2=CC=CC=C2
Summary of the method: as §1

UniProt Q6NZI2, sequence (Q6NZI2 whole entry, looked up): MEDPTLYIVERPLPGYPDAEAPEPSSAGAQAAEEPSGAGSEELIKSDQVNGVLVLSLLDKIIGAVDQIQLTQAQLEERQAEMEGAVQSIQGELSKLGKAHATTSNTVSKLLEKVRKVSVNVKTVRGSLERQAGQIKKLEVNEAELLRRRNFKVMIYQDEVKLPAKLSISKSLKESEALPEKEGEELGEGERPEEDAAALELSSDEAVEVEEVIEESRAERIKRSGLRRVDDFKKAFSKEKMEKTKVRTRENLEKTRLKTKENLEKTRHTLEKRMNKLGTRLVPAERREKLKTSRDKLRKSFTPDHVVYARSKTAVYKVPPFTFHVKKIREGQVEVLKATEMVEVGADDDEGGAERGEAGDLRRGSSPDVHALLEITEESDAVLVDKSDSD
UniProt Q9H9S4, sequence (Q9H9S4 whole entry, looked up): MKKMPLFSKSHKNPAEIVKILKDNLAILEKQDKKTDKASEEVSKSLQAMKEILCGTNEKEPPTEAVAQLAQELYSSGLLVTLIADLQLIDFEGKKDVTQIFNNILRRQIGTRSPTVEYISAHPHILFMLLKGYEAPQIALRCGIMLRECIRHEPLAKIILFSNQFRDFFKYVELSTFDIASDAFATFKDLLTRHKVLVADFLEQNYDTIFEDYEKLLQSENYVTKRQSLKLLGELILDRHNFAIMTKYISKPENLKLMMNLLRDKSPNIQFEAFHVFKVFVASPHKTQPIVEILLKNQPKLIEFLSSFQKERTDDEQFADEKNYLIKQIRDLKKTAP
UniProt Q96G28, sequence (Q96G28 whole entry, looked up): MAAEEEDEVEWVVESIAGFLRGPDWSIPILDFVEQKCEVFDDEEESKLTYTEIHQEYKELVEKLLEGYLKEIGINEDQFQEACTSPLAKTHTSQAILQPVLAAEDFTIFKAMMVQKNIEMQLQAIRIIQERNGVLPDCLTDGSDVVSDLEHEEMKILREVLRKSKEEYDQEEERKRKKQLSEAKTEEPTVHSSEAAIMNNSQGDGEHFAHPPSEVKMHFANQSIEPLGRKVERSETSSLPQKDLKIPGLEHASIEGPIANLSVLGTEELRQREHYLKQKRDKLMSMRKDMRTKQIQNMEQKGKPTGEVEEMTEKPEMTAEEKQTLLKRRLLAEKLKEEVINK
UniProt Q8WUD6, sequence (Q8WUD6 whole entry, looked up): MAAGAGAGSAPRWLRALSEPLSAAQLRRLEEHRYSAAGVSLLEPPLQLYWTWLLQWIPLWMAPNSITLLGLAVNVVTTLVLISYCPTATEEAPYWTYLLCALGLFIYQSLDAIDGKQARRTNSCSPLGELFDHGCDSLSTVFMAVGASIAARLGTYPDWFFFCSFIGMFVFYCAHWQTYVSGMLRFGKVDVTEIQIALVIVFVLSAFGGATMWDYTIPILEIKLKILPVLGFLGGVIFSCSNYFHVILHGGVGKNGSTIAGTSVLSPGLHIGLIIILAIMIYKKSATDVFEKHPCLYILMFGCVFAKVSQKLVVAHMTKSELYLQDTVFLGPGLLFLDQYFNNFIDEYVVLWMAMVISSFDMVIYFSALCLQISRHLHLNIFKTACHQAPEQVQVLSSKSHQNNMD
UniProt Q6P5X5, sequence (Q6P5X5 whole entry, looked up): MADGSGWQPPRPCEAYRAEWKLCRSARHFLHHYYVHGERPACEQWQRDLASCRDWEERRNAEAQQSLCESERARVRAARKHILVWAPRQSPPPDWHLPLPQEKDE
UniProt O75909, sequence (O75909 whole entry, looked up): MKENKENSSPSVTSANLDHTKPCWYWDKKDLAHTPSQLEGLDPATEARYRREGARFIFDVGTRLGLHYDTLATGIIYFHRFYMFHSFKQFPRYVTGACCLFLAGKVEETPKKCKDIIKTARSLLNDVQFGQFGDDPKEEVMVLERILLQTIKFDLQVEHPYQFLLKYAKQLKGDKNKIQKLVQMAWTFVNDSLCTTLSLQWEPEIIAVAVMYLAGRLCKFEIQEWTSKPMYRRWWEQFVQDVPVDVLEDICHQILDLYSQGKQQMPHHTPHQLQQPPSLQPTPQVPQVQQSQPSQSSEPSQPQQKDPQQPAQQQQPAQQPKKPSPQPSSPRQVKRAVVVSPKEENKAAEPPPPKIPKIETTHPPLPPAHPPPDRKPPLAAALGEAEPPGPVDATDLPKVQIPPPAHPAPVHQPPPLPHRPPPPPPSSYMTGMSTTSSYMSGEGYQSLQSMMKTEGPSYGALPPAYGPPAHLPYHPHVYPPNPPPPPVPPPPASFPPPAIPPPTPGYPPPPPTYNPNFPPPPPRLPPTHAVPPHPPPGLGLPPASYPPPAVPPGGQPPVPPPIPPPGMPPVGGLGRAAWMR
UniProt P60033, sequence (P60033 whole entry, looked up): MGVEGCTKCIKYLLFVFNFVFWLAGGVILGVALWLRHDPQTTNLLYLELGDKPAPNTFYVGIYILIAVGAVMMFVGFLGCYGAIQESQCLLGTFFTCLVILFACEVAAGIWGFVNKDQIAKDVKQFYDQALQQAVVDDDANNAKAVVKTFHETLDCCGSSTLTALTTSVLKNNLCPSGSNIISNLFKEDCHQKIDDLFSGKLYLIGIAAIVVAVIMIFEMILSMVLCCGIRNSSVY
UniProt P55211, sequence (P55211 whole entry, looked up): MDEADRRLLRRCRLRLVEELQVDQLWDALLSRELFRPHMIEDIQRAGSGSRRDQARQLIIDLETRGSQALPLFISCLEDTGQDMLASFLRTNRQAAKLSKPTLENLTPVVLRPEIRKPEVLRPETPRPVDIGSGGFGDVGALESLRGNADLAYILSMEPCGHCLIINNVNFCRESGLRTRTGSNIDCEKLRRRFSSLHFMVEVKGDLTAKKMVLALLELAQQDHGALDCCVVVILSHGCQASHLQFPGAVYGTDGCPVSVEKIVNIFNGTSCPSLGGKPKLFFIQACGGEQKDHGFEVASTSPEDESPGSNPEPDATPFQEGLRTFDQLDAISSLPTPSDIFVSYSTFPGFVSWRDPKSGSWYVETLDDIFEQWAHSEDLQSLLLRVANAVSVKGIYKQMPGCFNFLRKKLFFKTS
UniProt O75503, sequence (O75503 whole entry, looked up): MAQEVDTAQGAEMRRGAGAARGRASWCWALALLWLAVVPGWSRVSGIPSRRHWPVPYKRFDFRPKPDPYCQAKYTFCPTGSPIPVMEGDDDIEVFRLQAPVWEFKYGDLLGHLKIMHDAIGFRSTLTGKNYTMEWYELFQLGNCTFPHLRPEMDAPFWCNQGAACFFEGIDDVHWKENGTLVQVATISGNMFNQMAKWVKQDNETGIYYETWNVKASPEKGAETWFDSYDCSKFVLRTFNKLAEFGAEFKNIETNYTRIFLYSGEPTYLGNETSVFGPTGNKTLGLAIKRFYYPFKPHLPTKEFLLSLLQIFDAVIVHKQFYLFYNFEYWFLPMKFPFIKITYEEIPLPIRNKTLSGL
UniProt O60583, sequence (O60583 whole entry, looked up): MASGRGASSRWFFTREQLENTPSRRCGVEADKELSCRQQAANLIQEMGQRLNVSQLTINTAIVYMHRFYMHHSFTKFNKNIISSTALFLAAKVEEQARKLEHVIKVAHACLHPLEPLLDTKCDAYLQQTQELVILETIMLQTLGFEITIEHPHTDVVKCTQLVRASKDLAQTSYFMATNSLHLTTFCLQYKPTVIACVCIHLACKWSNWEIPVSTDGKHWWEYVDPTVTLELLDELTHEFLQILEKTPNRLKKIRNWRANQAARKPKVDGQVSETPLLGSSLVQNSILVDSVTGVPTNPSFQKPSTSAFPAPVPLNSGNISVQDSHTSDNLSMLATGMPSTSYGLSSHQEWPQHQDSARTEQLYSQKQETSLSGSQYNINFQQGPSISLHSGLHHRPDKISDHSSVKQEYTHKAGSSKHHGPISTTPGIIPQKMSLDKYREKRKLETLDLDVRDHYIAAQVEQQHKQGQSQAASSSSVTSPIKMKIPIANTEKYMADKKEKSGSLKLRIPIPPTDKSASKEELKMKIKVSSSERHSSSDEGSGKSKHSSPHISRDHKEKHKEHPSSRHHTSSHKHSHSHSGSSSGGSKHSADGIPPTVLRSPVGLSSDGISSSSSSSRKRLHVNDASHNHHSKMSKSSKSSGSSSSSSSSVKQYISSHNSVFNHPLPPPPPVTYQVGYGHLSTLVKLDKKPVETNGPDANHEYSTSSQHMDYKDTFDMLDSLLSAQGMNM
UniProt Q14746, sequence (Q14746 whole entry, looked up): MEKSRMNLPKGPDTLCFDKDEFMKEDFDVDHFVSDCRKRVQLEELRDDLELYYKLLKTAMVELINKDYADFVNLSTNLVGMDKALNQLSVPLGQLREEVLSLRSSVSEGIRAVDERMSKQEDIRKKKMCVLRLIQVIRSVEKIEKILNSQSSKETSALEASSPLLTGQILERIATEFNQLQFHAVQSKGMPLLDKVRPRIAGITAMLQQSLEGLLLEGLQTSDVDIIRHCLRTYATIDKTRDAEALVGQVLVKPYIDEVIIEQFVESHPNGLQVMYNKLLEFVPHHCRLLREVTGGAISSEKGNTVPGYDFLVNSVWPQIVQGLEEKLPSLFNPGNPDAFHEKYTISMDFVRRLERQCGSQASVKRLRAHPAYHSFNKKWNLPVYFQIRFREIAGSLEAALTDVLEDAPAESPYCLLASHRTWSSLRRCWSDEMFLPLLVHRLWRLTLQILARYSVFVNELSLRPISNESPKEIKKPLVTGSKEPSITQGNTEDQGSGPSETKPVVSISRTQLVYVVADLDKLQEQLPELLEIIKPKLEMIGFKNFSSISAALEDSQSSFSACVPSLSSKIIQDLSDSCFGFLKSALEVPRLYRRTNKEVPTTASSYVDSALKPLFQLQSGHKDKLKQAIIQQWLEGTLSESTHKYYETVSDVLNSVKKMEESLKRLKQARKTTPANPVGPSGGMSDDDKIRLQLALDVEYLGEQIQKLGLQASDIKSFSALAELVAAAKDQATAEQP
UniProt P15954, sequence (P15954 whole entry, looked up): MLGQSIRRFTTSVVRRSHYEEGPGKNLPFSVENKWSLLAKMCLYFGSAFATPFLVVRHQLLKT
UniProt P51636, sequence (P51636 whole entry, looked up): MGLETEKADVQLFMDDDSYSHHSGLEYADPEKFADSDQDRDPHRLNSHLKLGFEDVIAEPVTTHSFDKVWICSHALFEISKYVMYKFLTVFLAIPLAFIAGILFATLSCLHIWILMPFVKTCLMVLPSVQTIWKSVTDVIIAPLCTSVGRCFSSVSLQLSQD

Target	log2 fold change (saracatinib)	log2 fold change (sotrastaurin)	log2 fold change (alvocidib)	log2 fold change (Tubastatin A)	log2 fold change [1]	log2 fold change (defactinib)	log2 fold change (rucaparib)	log2 fold change [2]	log2 fold change (encorafenib)	log2 fold change [3]
CDAN1 (UniProt Q8IWY9)	-0.012	-0.03	-0.019	0.009	-0.029	0.024	0.085	-0.006	0.005	0.112
C22orf39 (UniProt Q6P5X5)	0.076	-0.028	0.013	-0.013	0.129			0.056		
CAV2 (UniProt P51636)	-0.006	0.045		0.159	-0.019			0.013		
CDK16 isoform 2 (UniProt Q00536)	-0.014	0.246		0.014	0.027	0.236	0.278	-0.102	0.016	-0.146
CAB39L (UniProt Q9H9S4)	0.043	-0.213		0.056	0.049	-0.09	0.003	0.015	-0.144	0.043
CSNK1A1 (UniProt P48729)	-0.028	0.011	0.146	0.115		0.058	0.128	0.042	0.037	-0.016
CD81 (UniProt P60033)	0.163	0.103	0	-0.064	-0.029	-0.053	-0.152	0.207	0.199	0
CFAP36 isoform 2 (UniProt Q96G28)	-0.01	-0.023	-0.132	0.116	0.1	0.13	0.064	-0.058	0.053	0.05
CAVIN1 (UniProt Q6NZI2)	-0.065	-0.053	0.101	0.159	-0.015	0.226	0.098	0.119	0.122	0.034
CRTC1 isoform 2 (UniProt Q6UUV9)	-0.026	0.011		-0.009	-0.101	-0.021		-0.062		0.009
CASP9 (UniProt P55211)	-0.206	-0.25	-0.136	0.098		-0.165	0.161	-0.051	0.012	-0.035
CLPP (UniProt Q16740)	0	0.009	-0.011	0.067	0.054	-0.017	0.026	-0.028	-0.077	-0.038
C6orf120 (UniProt Q7Z4R8)	-0.097	0.008		0.041	-0.145	0.024	0.127	0.041	0.074	-0.045
CD84 (UniProt Q9UIB8)	-0.012	-0.144	-0.111	-0.039	-0.119			0.56 (active)		
CDK17 isoform 2 (UniProt Q00537)	0.008	-0.036	0.602 (active)		-0.017	0.11	0.494	0.06	-0.027	0.014
CASP10 isoform 4 (UniProt Q92851)	0.034	-0.138	-0.116	0.127		0.028	0.111	0.04	0.164	-0.039

Target	log2 fold change (saracatinib)	log2 fold change (sotrastaurin)	log2 fold change (alvocidib)	log2 fold change (Tubastatin A)	log2 fold change [1]	log2 fold change (defactinib)	log2 fold change (rucaparib)	log2 fold change [2]	log2 fold change (encorafenib)	log2 fold change [3]
C9orf72 (UniProt Q96LT7)	0.071	0.129	-0.04	-0.126	-0.071	-0.056		-0.021		0
CASP8 isoform 9 (UniProt Q14790)	-0.032	-0.019		0.115	0.053	-0.1	0.011	0.04	0.044	0.037
CDKN1B (UniProt P46527)	0.29	0.129	0.256		-0.247	0.163		-0.298		0.028
COX7C (UniProt P15954)	0.026	0.028		0.03	0.007	0.031	0.011	-0.054	-0.06	0.047
CEP128 (UniProt Q6ZU80)	-0.092	-0.022	0.033	0.024		0.027	-0.306	-0.22	0.061	0.044
COX17 (UniProt Q14061)	-0.092	-0.023	-0.101	-0.113	-0.008	-0.072		0.023		0.147
CCNT2 (UniProt O60583)	-0.016	-0.372		0.157			-0.112	0.04	0.119	
COG2 (UniProt Q14746)	0.001	-0.32	0.137	-0.08	-0.135		-0.272	-0.085	0.007	
CHPT1 (UniProt Q8WUD6)	-0.066	-0.016	-0.118	-0.08			-0.069	0.034	0.103	
CENPE (UniProt Q02224)	0.318	-0.19	-0.385	0.091	-0.277	-0.056		0.399		0.198
CEMIP2 (UniProt Q9UHN6)	-0.104		-0.055	-0.005	0.032	0.017	0.046	-0.026	-0.1	0.029
CLN5 (UniProt O75503)	-0.283	-0.008	0.01	0.079	0.032			-0.715		
CRMP1 isoform 2 (UniProt Q14194)	-0.059	0.107	-0.052	0.025	0.024	-0.149		-0.041		0.025
CCNC (UniProt P24863)	0.057	-0.057	0.6 (active)		0.008	-0.047		-0.028		0.001
CCNK isoform 4 (UniProt O75909)	-0.072	0.135	0.022	0.057	-0.147	0.043	0.066	-0.019	0.029	0.003
